# Measurements reported in ChEMBL document CHEMBL4513216, “Probing the Open Global Health Chemical Diversity Library for Multistage-Active Starting Points for Next-Generation Antimalarials” (ACS Infect Dis, 2020).
# Out of some 69,000 compounds screened, about 8,600 (12%) showed an effect of 50% or more. For the sample, strong results were picked, then their nearest neighbours and some compounds at random.
# System: Plasmodium berghei
# Experiment: Screen against P. berghei liver stage (PbLuc), transformed with Luciferase, at 10uM
# Type: functional, HepG2
# Settings: tested at 10 uM
row,SMILES,INHIBITION [%]
1,Cc1nn(C)c(N(C)C)c1CNCCC(=O)NC1CCCCC1,49.8
2,CCOC(=O)C1CCN(C(=O)CN2CCCC2Cc2ccccc2)CC1 (configuration not stated),-4.93
3,CCc1cnc(N2C[C@H]3CCCC(N(C)Cc4ccccn4)[C@H]3C2)nc1 (some centres not stated),33.1
4,Cc1noc(C(C)N(C)Cc2ccco2)n1 (configuration not stated),-33.4
5,Cc1nc(CCC(N)=O)cc(C2CCNCC2)n1,-10.8
6,CC(C)c1cc(N2CCC[C@H](N)C2)n2nccc2n1,13
7,CN(Cc1cccc2ncccc12)C(=O)CCn1ccc(=O)[nH]c1=O,30.9
8,O=C([C@H]1C[C@H]2OCC[C@H]2N(CC2CCOCC2)C1)N1CCCCO1,50.9
9,Cc1ccc(C2CCCN(C(=O)c3cnn(C)c3)C2)nc1 (configuration not stated),3.91
10,Cc1cccc(N2CC[C@H]3[C@H](CO[C@@H]3CN(C)Cc3ccco3)C2)n1,65.3
11,Cc1nn(C(C)(C)C)c(=O)n1CC(=O)NC(C)(C)C,-53.6
12,CN(C)C(=O)COC[C@@]12CCC[C@@H]1CN(C1CCCC1)C2,-25.7
13,COc1c(C2CCCN2C(=O)c2ccc(C(N)=O)s2)c(C)nn1C (configuration not stated),2.93
14,Cc1ccccc1CCC(=O)N1CCCC(c2cc(C(N)=O)[nH]n2)C1 (configuration not stated),11.9
15,CC(C)c1cnc(CN(C)C2CCN(CCn3cc(C#N)cn3)C2)o1 (configuration not stated),-6.44
16,Cc1nc(O)ccc1C(=O)NCc1ncccc1F,12.6
17,Cc1cnn(CC2CCCN2CC(=O)Nc2cc(C(C)C)no2)c1 (configuration not stated),-35.7
18,CN(CCc1ccncc1)C(=O)C1CSCN1C(=O)CC(C)(C)C (configuration not stated),-23.8
19,Cc1nccn1C1CCCN(C(=O)c2ccnc(-n3ccnc3)c2)C1 (configuration not stated),18.2
20,Cc1ccc(-c2ccnc(N3CCC4(CC3)CNC(=O)O4)n2)c(C)n1,30.9
21,CCN(C(=O)CS(=O)(=O)c1cc(OC)c(OC)cc1C)C1CC1,33.7
22,COCC(=O)N1CCC(c2cc3n(n2)[C@@H](C(F)(F)F)C[C@@H](C)N3)CC1,49.6
23,CS(=O)(=O)c1ccc(CN2CCCCC2c2ccc(F)cc2)cc1 (configuration not stated),32.8
24,CC(=O)c1ccc(N2CCN(C(=O)c3cnn4c3OCCC4)CC2)cc1,16
25,CC(NCc1cccnc1)c1cc2c(cc1Br)OCCO2 (configuration not stated),15
26,O=C(NCC1(CO)CC1)c1nnn(-c2ccc(F)cc2)c1C1CC1,78.2

row,SMILES,INHIBITION [%]
1,O=C(NC1CC1)[C@@H]1CCO[C@@H]2CCN(C3CCOCC3)C[C@H]21,-48.2
2,CCCN1CCCn2c(nc(CNC(=O)c3cnoc3C)cc2=O)C1,9.63
3,CC(C)NC(=O)N1CCC2(CCC(=O)N2CCN2CCCC2)CC1,5.04
4,CC(C)c1cc(C2CCN(C(=O)Cn3cnc4ccccc43)CC2)[nH]n1,86.6
5,COc1cc(CNc2nc3c(c(=O)[nH]2)CCNC3)cc(OC)c1OC,57.8
6,CC(O)CN1CCC(CN(C)CC(=O)NC2CCOCC2)CC1 (configuration not stated),-8.31
7,Cc1cnn(CCNCc2ccccc2OCc2ccncc2)c1,-15.5
8,Cc1nc(CNC(=O)c2cc(COc3ccccc3)[nH]n2)n[nH]1,15.7
9,CN1CC2(CCCN(c3cc(N4CCCCC4)ncn3)C2)OC1=O (configuration not stated),60.1
10,Cc1nc(CN(C)C2CCN(Cc3cccc4c3OCCO4)C2)no1 (configuration not stated),29.4
11,CC(=O)N(Cc1ccc(NCc2cnn(C(C)(C)C)c2)cc1)C(C)C,38.5
12,CCOC(=O)C1(O)CCN(C(=O)Nc2cccc(F)c2)CC1,-16.9
13,CCN(CC)Cc1ccc(C(=O)N2CCCC2Cn2cccn2)cc1 (configuration not stated),56.85
14,CCCc1cc(NC2CCc3nc(C)nn3C2)n2ncnc2n1 (configuration not stated),-2.23
15,CCC(NC(=O)C1CC1)c1ccccc1OCC(=O)N1CCCC1 (configuration not stated),9.47
16,CNC(=O)N1C[C@@H]2C[C@H](C(=O)NCc3cccnc3)[C@H](C1)O2,7.65
17,O=S(=O)(NCC1COCCO1)c1ccc(C2CCCCC2)cc1 (configuration not stated),74.5
18,COc1ccc(Cl)cc1NCC(=O)NCCNc1ncccn1,45.7
19,COc1ccc(CN2CC[C@@H]3CN(S(C)(=O)=O)CCO[C@@H]3C2)cc1,-0.804
20,CN(C1CCCN(c2ccccn2)C1)S(C)(=O)=O (configuration not stated),-2.25
21,O=C(NS(=O)(=O)Cc1ccon1)c1ccsc1,73.6
22,O=C(O)c1ccccc1C1CCN(Cc2ccc(-c3cc[nH]n3)o2)C1 (configuration not stated),9.16
23,CCc1nnc(CN(C)CC2CCCCC2)o1,61.1
24,CCCN1CCN(C(=O)c2cnccn2)[C@H]2CS(=O)(=O)C[C@H]21,51.8
25,Cc1cc(C)n(C2CCCN(C(=O)c3ccc(F)c(F)c3)C2)n1 (configuration not stated),18.7
26,CC(C)CNC(=O)COc1cccc[n+]1[O-],-12.1

row,SMILES,INHIBITION [%]
1,COc1ccc(CCN(C)C(C(=O)O)c2ccc(F)c(C)c2)cc1OC (configuration not stated),16.7
2,Cc1c[nH]c(C2CCCN2C(=O)CCc2c(C)n[nH]c2C)n1 (configuration not stated),-0.13
3,O=C(C[C@@H]1COC[C@H]2CN(Cc3ccc(F)cc3)C[C@@H]12)N1CCCC1,-21.1
4,CC1CN(C)CCN1C(=O)c1ccn(-c2ccccc2Cl)n1 (configuration not stated),-25.6
5,CC(O)CN1CCN(C(=O)c2cc3ccccc3c(=O)[nH]2)CC1 (configuration not stated),-3.95
6,Cc1noc(C)c1CNCC1(COc2cccnc2)C[C@@H](O)[C@@H](O)C1 (some centres not stated),27.5
7,CNC(=O)N1CCC2(CC1)CC[C@@]1(C(=O)NC)CN(S(C)(=O)=O)C[C@@H]21,12.5
8,Cc1ccc(-c2nc(CNC(C)Cn3cccn3)cs2)o1 (configuration not stated),-27.9
9,Cn1cnnc1C1CCCN(C(=O)NCc2cc[nH]n2)C1 (configuration not stated),50.4
10,CN(Cc1ccccn1)C1CC2(CCN(Cc3ccccn3)CC2)C1,47.4
11,O=C(CCOc1ccccc1F)N1CCCCC1Cn1cccn1 (configuration not stated),-21.5
12,COc1ccc(-c2n[nH]c(C)c2CC(=O)NCC2CCOCC2)cc1,51.9
13,COc1ccc(C2CC(=O)Oc3cc(C)[nH]c(=O)c32)c(OC)c1 (configuration not stated),45.7
14,CC(=O)c1c(F)cccc1N1CCC(Cc2cccnc2)CC1,83.4
15,COc1cccc(CN2C[C@@H]3COC[C@]3(COCc3ccccn3)C2)c1,53.2
16,COC(=O)c1ccc(NC(=O)CCNCc2ccco2)cc1,36.5
17,Cc1nn(C)c(C)c1CN(C)c1nc(C2CCCC2)nc2c1cnn2C,42.6
18,Cc1noc([C@H]2C[C@@H]3CCN(C(=O)N(C)C)C[C@H]3O2)n1,54.6
19,CNC(=O)c1cn2cc(-c3ccccc3Cl)n(CC=C(C)C)c(=O)c2n1,61.9
20,CCCOC(=O)N1CCc2cccc(S(=O)(=O)N3CCOCC3)c2C1,20.3
21,CNc1nc(C(=O)N2CCC3(CCCN(CC4CC4)C3=O)C2)cs1 (configuration not stated),21.2
22,Cc1ncc(C)c(N2CCC(Cc3ccc(Cl)cc3)(C(=O)O)CC2)n1,12.7
23,Cc1cc(C)c(CNC(=O)NCC2COc3ccccc3C2)c(=O)[nH]1 (configuration not stated),17.5
24,O[C@@H]1CN(Cc2cnccn2)C[C@H]1Oc1ccccc1,-10.5
25,O=S1(=O)C[C@@H]2[C@H](C1)N(Cc1cc(Cl)cc(Cl)c1)CCN2CC1CC1,25.4
26,Cc1cc(F)cc(S(=O)(=O)NCCCN2CCC(O)CC2)c1,25.1

row,SMILES,INHIBITION [%]
1,Nc1c(C(=O)C2CCCN(C(=O)C3CC3)C2)cnn1-c1ccc(F)cc1 (configuration not stated),38.9
2,CC/C(C)=C/CCN1CCN(C)C2(CCNC(=O)CC2)C1 (configuration not stated),35.9
3,CC(=O)Nc1ccc(CNC(=O)CNCc2nnc(C)o2)cc1,45.4
4,CC(C)C(NC(=O)NCc1cccnc1N(C)C)c1cccs1 (configuration not stated),17.5
5,Cc1ccccc1-c1noc(CN2CCn3c(nnc3C3CC3)C2)n1,55.9
6,O=C(N[C@@H]1CN(Cc2ccc(F)cc2)C[C@H]1O)c1cscn1,10
7,CC(C)c1nnc(CCC(=O)N2CCCC(c3cnccn3)C2)o1 (configuration not stated),26.7
8,CN1CCCC[C@@H]2[C@H]1[C@@H](c1ccccc1)CCN2C(=O)c1ccccn1,20.8
9,Cn1ncc(N2CCOCC2)c(Cl)c1=O,8.77
10,O=C(N[C@@H]1CN(CCc2ccc(F)cc2)C[C@H]1O)c1cscn1,54.5
11,CC(C)N1CCC(Nc2ccn(C)n2)C1=O (configuration not stated),23.1
12,CCCS(=O)(=O)N1CCC2(CCCN(c3ncc(F)cn3)C2)C1 (configuration not stated),41
13,Cc1cc(N(C)C)nc(C2(C)CCCN2C(=O)c2ccn(C)n2)n1 (configuration not stated),36.4
14,CN(C)S(=O)(=O)c1ccc2c(c1)N(Cc1nccn1C)CC2,37.1
15,O=S1(=O)NC2(CCCN(Cc3ccc(F)cc3)C2)COc2ccccc21 (configuration not stated),0.207
16,CCc1noc(C(C)N(C)Cc2cc(Br)ccc2OC)n1 (configuration not stated),51.5
17,O=C(N1CCCO1)[C@@]12CCO[C@@H]1CCN(Cc1cccnc1)C2,17.4
18,CNC(=O)c1ccc(N(C)C2CCC2)nn1,-107
19,COc1ccc(-c2nnsc2C(=O)N2CCSCC2)cc1,26.4
20,COc1ccccc1OCCN(C)c1cc(C)nc(N)n1,26.3
21,O=C(CCCc1ccc(Cl)cc1)N1CCC(c2nnc[nH]2)CC1,20.9
22,Cn1cnc(S(=O)(=O)N2C[C@H]3CC[C@@H](C2)N(Cc2cscn2)C3=O)c1,10.5
23,COc1ccc(C2CCCN2Cc2cnn(C)c2)cc1 (configuration not stated),34.5
24,CN(C)C(=O)c1coc(COc2ccccc2)n1,19.4
